# ELG1 genotoxic = induces genotoxicity in HEK293T cells with luciferase-tagged ELG1. 330,000 tested, 1.3% active. AID 504466. Potency, µM (highest dose often 46 µM), inactives show at the highest dose activity change, positive = activation, usual class: activators. HEK293T ELG1-luciferase reporter, luminescence, 16 h; also: % of control where 0% means no effect; nearly all actives have a fitted effect of over 60% in size
#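 Luminescence read-out: rising ELG1-luciferase signal, reflecting elevated ELG1 protein under genetic stress, flags genotoxic compounds. Cells were treated for 16 hr at 37 °C before ONE-Glo detection.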
# ELG1 DNA repair = ELG1-dependent DNA repair inhibition | Potency, µM (series often up to 46.1 µM), without a hit: at the highest dose activity change, negative = inhibition, hits mostly inhibitors | HEK293T ELG1-luciferase reporter, luminescence, 16 h; DNA damage induced by 5-fluorouridine | 330,000 tested, 2.3% active; also: % is scaled to controls: 0 for no effect and ±100 for the full control effect; nearly all actives have a fitted effect of over 55% in size
#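 Quantitative HTS, concentration-response format. 2,000 cells/well co-treated with 5-fluorouridine and compound, 16 hr in 5% CO2 at 37 °C; ONE-Glo luminescence read after 30 min.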
# Rab9 promoter act = activators of Rab9 promoter | Huh7 Rab9 promoter-luciferase reporter, luminescence, 24 h | Potency, µM (highest dose often 9.22 µM), for inactives: at the highest dose activation, negative = inhibition, actives largely listed as activators | 320,000 tested, 2.8% active; also: % of control where 0% means no effect; nearly all actives have a fitted effect of over 60% in size
#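 Huh7 cells stably carrying a Rab9 promoter-luciferase reporter, 1500 cells per well in OP-MEM I with 10% FBS, treated with compound 24 hours at 37C. Luciferase activity read by luminescence after 10 minutes with Amplite reagent.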
# FLuc counter = counter-screen for miR-21 project: firefly luciferase inhibitors or activators; purified FLuc, Km substrates, luminescence inhibition; AID 588342; Potency, µM (titrated, usually from 57.5 µM), inactives show at the top dose activity change, negative = inhibition, actives largely listed as inhibitors; P08659; 360,000 tested, 6.9% active;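 also: plate controls were vehicle for no effect and reference inhibitor for full effect; nearly all actives have a fitted effect of over 55% in size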
# Target sequence (P08659 whole entry, looked up): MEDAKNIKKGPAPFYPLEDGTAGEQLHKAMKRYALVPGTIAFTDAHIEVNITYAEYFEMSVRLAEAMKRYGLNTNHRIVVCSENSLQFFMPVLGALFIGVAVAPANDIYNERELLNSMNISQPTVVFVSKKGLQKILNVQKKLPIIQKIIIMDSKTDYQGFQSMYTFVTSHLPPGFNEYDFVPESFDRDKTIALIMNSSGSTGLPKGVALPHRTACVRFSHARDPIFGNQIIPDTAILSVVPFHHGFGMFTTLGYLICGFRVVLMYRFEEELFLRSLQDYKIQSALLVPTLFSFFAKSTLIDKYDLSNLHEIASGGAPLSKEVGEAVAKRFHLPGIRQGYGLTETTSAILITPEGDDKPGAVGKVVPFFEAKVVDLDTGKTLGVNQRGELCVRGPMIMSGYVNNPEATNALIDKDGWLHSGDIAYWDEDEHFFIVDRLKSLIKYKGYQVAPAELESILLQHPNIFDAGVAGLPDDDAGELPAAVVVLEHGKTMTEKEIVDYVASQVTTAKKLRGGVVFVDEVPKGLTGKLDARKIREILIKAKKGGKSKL
#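 Purified P. pyralis luciferase (10nM final) with 10uM D-luciferin and 10uM ATP (Km levels) in 50mM Tris acetate pH 7.5, 10mM Mg acetate, 0.01% Tween-20, 0.05% BSA; qHTS 6-point titration, ~60 µM downward; luminescence read.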
# NPC1 promoter act = NPC1 promoter activation; Potency, µM (top dose mostly 9.22 µM), inactives show at the top dose activation, usual class: activators; 320,000 tested, 2.4% active; Huh7 NPC1 promoter luciferase reporter, 24 h; also: % of control where 0% means no effect; nearly all actives have a fitted effect of over 60% in size
#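 Huh7 reporter cells (NPC1 promoter driving luciferase) are dosed with compound for 24 h at 37 °C, 5% CO2; luciferase detection reagent is then added and luminescence measured after 10 min at ambient temperature.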
# SMN2 splice up = enhancers of SMN2 splice variant expression; 210,000 tested, 2.8% active; Potency, µM (highest dose often 46.1 µM), for the others: at the highest dose activity change, positive = activation, most hits filed as activators; HEK293 SMN2-luciferase splicing reporter, luminescence, 30-36 h; also: % of control where 0% means no effect; nearly all actives have a fitted effect of over 55% in size
#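 HEK293 cells carry an SMN2 minigene-luciferase reporter in which exon 7 inclusion puts luciferase in frame. Cells were seeded at 2000 cells/well, attached for 10-12 hours, then exposed to compounds for 30-36 hours at 37C before ONE-Glo luminescence.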
# The depositor's hits bear a star; ? = inconclusive; nt = no result shown; [ ] = remark or other dose. An excerpt weighted towards active compounds, which were near 9.2% of everything screened. Calls follow the shape of the dose curve; as a rule, active = well fitted curve in the direction sought with a large enough effect; inconclusive = small, poorly fitted or top-dose-only effect, or another doubt; inactive = no such curve, though single readings can be large; an effect the other way counts as inactive or inconclusive. Potency is read from the fitted curve at half-maximal effect.
SMILES,ELG1 genotoxic,ELG1 DNA repair,Rab9 promoter act,FLuc counter,NPC1 promoter act,SMN2 splice up
CCOc1ccc(Nc2c3ccccc3nc3ccccc23)cc1,-7%,5.8µM*,-25%,-8%,-23%,nt
Cc1cccc(NC(=O)CCn2nc(-c3ccccc3)c3ccccc3c2=O)c1,nt,nt,nt,-9%,nt,nt
CC(CCC(=O)O)C1CCC2C3CC[C@H]4CC(O)CC[C@@]4(C)C3CC(O)[C@]12C (stereo partly drawn),nt,nt,nt,nt,nt,-7%
Cc1ccc(OCc2cc(C(=O)Nc3ccccc3)oc2C)cc1,?,?,17%,19µM*,22%,7%
Cc1cc(/C=N/NC(=O)c2cccc(F)c2)c(C)n1-c1ccccc1,?,?,1.6µM*,1.2µM*,3.2µM*,27%
CC(OC(=O)Cn1cnc2c1c(=O)n(C)c(=O)n2C)C(=O)Nc1ccc(Cl)cc1 (stereo not drawn),-3%,6%,1%,1%,-1%,nt
O=C(NCc1ccco1)C1CCN(C(=O)c2cc3sccc3n2Cc2ccc(Cl)cc2)CC1,-14%,18µM*,1%,0%,0%,-62%
COc1ccc2nc(NC(=O)C3CCCO3)sc2c1 (stereo not drawn),?,?,?,9.5µM*,1.1µM*,nt
COC(=O)c1[nH]c2ccccc2c1NC(=O)CN1CCN(Cc2ccc3c(c2)OCO3)CC1,-10%,4.6µM*,-2%,1%,7%,13%
Cc1cccc(C(=O)Nc2ccccc2OCc2cc(=O)n3cc(C)ccc3n2)c1,nt,nt,nt,1%,nt,nt
COc1ccccc1NC(=O)Cn1nnc(C(=O)Nc2ccccc2)c1N,-8%,25%,-4%,-3%,2%,-18%
CN(C)c1cccc(C(=O)Nc2nc3ccccc3[nH]2)c1,?,?,0.32µM*,0.6µM*,0.45µM*,nt
O=C(NC1CCCCC1)c1ccc(Cn2cc(Br)cn2)o1,4%,10%,0%,-10%,7%,0%
O=C(c1ccc2nc(N3CCOCC3)sc2c1)N1CCN(C(=O)c2ccco2)CC1,13%,-13%,2%,4%,-1%,-7%
CC(C)(C)NC(=S)NNC(=O)c1ccc2ncccc2c1,24%,?,0.5µM*,?,?,14µM*
CCOC(=O)C1=C(O)/C(=C/c2ccc(OCC(=O)O)c(OCC)c2)SC1=Nc1ccccc1,9%,-2%,-1%,-5%,-4%,3%
CCn1c2ccccc2c2nnc(SCc3ccccc3)nc21,0%,-3%,0%,?,10%,-18%
O=C(Nc1ccc(N2CCCC2)cc1)c1cccc(-c2cc3ccccc3oc2=O)c1,-2%,-6%,1%,11µM*,6%,-18%
CC1CN(CC(O)COC(c2ccc(Cl)cc2)c2ccc(Cl)cc2)CC(C)O1 (stereo not drawn),-2%,18µM*,-3%,-8%,3%,-34%
Cc1ccc2c(c1)C(c1ccncc1)=NNC(c1ccccc1)=N2,7%,?,2.8µM*,17µM*,?,nt
CC(=O)N1CCN(c2ccc(NC(=O)c3cccc(Cl)c3)cc2)CC1,?,?,?,?,2.2µM*,nt
CCc1ccc(-c2nc(SCC(=O)c3c(N)n(C4CC4)c(=O)[nH]c3=O)n[nH]2)cc1,-1%,2%,27%,2.1µM*,14%,nt
CC(=O)c1cc(-c2ccc(F)cc2)n(CCC(=O)Nc2nc3c(C)cccc3s2)c1C,nt,nt,nt,-1%,nt,nt
COc1ccccc1CNC(=O)c1ccc(-c2ccccc2Cl)o1,-2%,3%,0%,?,3%,6%
Cc1ccc(NC(=O)/C(=C\c2ccc([N+](=O)[O-])cc2)NC(=O)c2ccccc2)cc1,-1%,15%,-7%,0%,0%,-6%
SMILES,ELG1 genotoxic,ELG1 DNA repair,Rab9 promoter act,FLuc counter,NPC1 promoter act,SMN2 splice up
COc1ccc(-c2noc(-c3ccccc3C(=O)Nc3cccc(OC)c3)n2)cc1,-1%,?,-2%,11µM*,5%,-35%
CCc1ccc(/C=N/NC(=O)c2c[nH]c3ccccc23)s1,?,?,1.3µM*,6µM*,2µM*,6.3µM*
CC(C)Cc1nn2c(=O)cc(COC(=O)c3ccc(NC(=O)CCc4ccccc4)cc3)nc2s1,nt,nt,nt,2%,nt,nt
CN(Cc1cc(Cl)cc(Cl)c1O)Cc1c(O)ccc2ccccc12,nt,nt,nt,nt,nt,-3%[9.22 µM]
O=C(NC1CCCCCC1)c1c2c(nc3ccccc13)CCN(Cc1ccccc1)C2,-7%,?,-1%,3%,-1%,8%
CC(=O)NC1C(c2nc3ccccc3s2)=C(c2ccccc2)C(=O)N1c1ccc(C)cc1 (stereo not drawn),5%,?,10%,7%,-5%,28%
Nc1nc2ccc(Oc3ccccc3)cc2s1,8.2µM*,?,4µM*,8.5µM*,2.8µM*,?
COc1ccc(C2=NN(C(=O)CCC(=O)O)C(c3ccc(OC)cc3)C2)cc1 (stereo not drawn),-1%,11%,-4%,-6%,-20%,nt
COc1ccc(C2=NCN(c3ccc(C)cc3)C(=S)N2)cc1,16µM*,?,2.8µM*,12µM*,?,?
O=C(Cn1cnc2c(cnn2-c2ccc(F)cc2)c1=O)N1CCN(c2ccccc2F)CC1,-4%,18µM*,-7%,2%,-3%,-60%
COc1ccc(NC(=O)c2ccc3[nH]c(C)c(C)c3c2)cc1,14%,?,?,13µM*,20%,nt
O=C(O)c1cccc(NC(=O)c2ccccc2NC(=O)c2ccco2)c1,1%,-11%,-2%,?,-5%,nt
COc1cc(/C=N/NC(=O)CN2CCCCC2)ccc1OCc1ccc(Br)cc1,?,?,2%,15µM*,9%,10µM*
N/C(=N\OC(=O)c1cccc2ccccc12)c1ccncc1,?,?,-2%,24µM*,2%,nt
CCOc1cc(C(=O)Nc2ccc3nc(Nc4cccc(Cl)c4)cc(C)c3c2)cc(OCC)c1OCC,nt,nt,nt,5%,nt,nt
COc1cccc(CNC(=O)C2CCN(C(=O)N3CCOc4ccc(Cl)cc43)CC2)c1OC,nt,nt,nt,-10%,nt,nt
O=C(Nc1nc(-c2ccccn2)cs1)c1ccc2c(c1)OCCO2,?,?,1.8µM*,1.1µM*,2.8µM*,nt
Oc1ccc2ccccc2c1N=Nc1ccccn1,1%,?,-27%,15µM*,?,-79%
Cc1ccc(-c2cnc3cc(C)nn3c2)cc1,-1%,?,0.45µM*,2.1µM*,0.71µM*,13µM*
COc1c(CC(=O)c2cc3c(cc2O)OC(C)(C)C(O)C3)ccc2c1C=CC(C)(C)O2 (stereo not drawn),nt,nt,nt,nt,nt,-21%

# Bioassay records (PubChem)
